# How the values were obtained:
# Test in all cases: DAPPL (digital affinity profiling via proximity ligation, sequencing); 10 mM Tris-HCl pH 7.5, 50 mM NaCl, 1 mM DTT, 4% glycerol, room temperature, 30 min; GST-TFs on glutathione beads, 16-mer random dsDNA library, 0.1% formaldehyde crosslink after washing; high values mean tight binding
# [1] = target: T1, FEV (Homo sapiens, UniProt Q99581 1-238); settings: protein: recombinant; tags: N-terminal GST; dsDNA, one strand shown
# T1 sequence: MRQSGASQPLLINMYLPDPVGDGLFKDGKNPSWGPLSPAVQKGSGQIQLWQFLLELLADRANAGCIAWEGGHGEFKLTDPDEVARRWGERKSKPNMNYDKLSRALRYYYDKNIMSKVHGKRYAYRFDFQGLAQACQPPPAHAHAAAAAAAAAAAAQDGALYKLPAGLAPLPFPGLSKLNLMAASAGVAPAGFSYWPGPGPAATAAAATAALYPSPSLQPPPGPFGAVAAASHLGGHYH
# How it was run: (§1)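 Pools of DNA-barcoded human transcription factors, expressed in yeast as GST fusions on glutathione beads and combined with a tag-only sample, were incubated with 200 nmole of a 16-mer random double-stranded DNA library. Incubation took 30 min at room temperature in Tris/NaCl/DTT/glycerol buffer and was followed by washing, 0.1% formaldehyde crosslinking, proximity ligation (BsaI/T4 ligase, 1 h, 37 °C), PCR amplification and sequencing on an Illumina NextSeq500. Binding signal is the ratio of a hexamer's read frequency for a factor to its frequency for the tag-only sample.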
# [2] = target: ETV5 (Homo sapiens, UniProt P41161 1-510); settings: protein: recombinant; tags: N-terminal GST; dsDNA, one strand shown
# How it was run: as §1
# [3] = target: HSF1 (Homo sapiens, UniProt Q00613 1-529); settings: protein: recombinant; tags: N-terminal GST; chain copies: 3; dsDNA, one strand shown
# How it was run: as §1
# [4] = target: T2, SPIC (Homo sapiens, UniProt Q8N5J4 1-248); settings: protein: recombinant; tags: N-terminal GST; dsDNA, one strand shown
# T2 sequence: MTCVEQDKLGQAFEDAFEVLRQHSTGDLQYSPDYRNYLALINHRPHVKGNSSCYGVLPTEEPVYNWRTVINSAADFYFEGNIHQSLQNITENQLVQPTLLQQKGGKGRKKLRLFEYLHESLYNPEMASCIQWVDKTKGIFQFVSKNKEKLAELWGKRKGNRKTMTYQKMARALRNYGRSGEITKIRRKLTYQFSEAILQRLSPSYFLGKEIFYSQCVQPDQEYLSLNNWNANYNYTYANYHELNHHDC
# How it was run: as §1
# [5] = target: ELF4 (Homo sapiens, UniProt Q99607 1-663); settings: protein: recombinant; tags: N-terminal GST; dsDNA, one strand shown
# How it was run: as §1
# [6] = target: T3, ELK4 (Homo sapiens, UniProt P28324-2 1-405); settings: protein: recombinant; tags: N-terminal GST; dsDNA, one strand shown
# T3 sequence: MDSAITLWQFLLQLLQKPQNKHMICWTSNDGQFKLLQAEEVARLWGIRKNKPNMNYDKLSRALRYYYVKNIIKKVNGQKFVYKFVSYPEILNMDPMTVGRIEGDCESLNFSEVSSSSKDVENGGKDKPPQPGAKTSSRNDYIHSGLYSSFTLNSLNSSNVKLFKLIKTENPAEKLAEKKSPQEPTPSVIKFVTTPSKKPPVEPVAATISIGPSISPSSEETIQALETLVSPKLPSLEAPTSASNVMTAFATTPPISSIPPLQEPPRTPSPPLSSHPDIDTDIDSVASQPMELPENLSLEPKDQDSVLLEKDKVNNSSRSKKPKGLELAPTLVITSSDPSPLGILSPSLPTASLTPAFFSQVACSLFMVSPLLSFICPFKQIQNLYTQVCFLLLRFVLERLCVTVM
# How it was run: as §1
# [7] = target: T4, ETV2 (Homo sapiens, UniProt O00321 1-342); settings: protein: recombinant; tags: N-terminal GST; dsDNA, one strand shown
# T4 sequence: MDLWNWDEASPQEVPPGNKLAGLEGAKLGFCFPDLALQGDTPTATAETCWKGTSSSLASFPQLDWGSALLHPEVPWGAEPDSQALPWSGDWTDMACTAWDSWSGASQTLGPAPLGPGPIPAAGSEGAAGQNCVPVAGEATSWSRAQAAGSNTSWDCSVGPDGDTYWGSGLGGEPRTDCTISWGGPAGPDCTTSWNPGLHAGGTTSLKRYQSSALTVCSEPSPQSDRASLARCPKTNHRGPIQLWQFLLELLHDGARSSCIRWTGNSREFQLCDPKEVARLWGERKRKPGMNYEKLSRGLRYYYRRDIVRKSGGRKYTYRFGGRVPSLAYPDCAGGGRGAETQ
# How it was run: as §1
# [8] = target: T5, ELF3 (Homo sapiens, UniProt P78545 1-371); settings: protein: recombinant; tags: N-terminal GST; dsDNA, one strand shown
# T5 sequence: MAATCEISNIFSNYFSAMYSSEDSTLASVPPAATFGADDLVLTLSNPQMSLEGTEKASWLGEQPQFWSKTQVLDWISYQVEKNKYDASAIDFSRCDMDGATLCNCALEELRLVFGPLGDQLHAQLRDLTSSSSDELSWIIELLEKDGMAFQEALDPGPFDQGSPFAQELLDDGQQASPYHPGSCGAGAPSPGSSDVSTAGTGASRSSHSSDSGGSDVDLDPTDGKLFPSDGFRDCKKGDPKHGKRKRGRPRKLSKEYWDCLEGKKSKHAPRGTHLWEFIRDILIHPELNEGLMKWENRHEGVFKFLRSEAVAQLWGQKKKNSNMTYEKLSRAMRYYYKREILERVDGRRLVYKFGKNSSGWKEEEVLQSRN
# How it was run: as §1
# [9] = target: CRX (Homo sapiens, UniProt O43186 1-299); settings: protein: recombinant; tags: N-terminal GST; dsDNA, one strand shown
# How it was run: as §1
# [10] = target: ETV1 (Homo sapiens, UniProt P50549 1-477); settings: protein: recombinant; tags: N-terminal GST; dsDNA, one strand shown
# How it was run: as §1
# [11] = target: T6, ERF (Homo sapiens, UniProt P50548 1-548); settings: protein: recombinant; tags: N-terminal GST; dsDNA, one strand shown
# T6 sequence: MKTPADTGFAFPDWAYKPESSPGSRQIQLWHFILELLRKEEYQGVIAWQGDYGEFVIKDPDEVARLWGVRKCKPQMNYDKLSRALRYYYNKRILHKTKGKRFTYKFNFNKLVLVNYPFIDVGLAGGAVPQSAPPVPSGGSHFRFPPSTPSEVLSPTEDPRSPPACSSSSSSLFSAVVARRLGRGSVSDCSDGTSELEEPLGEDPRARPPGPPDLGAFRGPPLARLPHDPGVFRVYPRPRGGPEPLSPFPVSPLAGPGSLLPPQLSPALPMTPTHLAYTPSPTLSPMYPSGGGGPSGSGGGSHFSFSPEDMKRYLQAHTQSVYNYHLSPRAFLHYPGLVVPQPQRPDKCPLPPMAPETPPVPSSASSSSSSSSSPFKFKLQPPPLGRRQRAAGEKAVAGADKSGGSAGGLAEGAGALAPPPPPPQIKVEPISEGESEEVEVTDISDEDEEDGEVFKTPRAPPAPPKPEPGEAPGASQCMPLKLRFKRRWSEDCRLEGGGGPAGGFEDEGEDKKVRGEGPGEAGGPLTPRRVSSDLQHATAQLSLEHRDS
# How it was run: as §1
# [12] = target: T7, ETV3L (Homo sapiens, UniProt Q6ZN32 1-361); settings: protein: recombinant; tags: N-terminal GST; dsDNA, one strand shown
# T7 sequence: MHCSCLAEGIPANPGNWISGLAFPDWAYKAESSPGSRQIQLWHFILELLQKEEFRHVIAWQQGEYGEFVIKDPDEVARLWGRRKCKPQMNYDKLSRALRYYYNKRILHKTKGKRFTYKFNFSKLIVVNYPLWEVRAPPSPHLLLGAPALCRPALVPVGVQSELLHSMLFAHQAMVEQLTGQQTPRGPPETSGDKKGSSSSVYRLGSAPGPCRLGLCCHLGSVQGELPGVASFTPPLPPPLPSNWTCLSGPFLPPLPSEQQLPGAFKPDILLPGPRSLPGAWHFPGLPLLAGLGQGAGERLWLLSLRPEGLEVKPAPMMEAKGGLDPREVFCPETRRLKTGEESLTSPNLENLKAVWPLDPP
# How it was run: as §1
# [13] = target: T8, ETS2 (Homo sapiens, UniProt P15036 1-469); settings: protein: recombinant; tags: N-terminal GST; dsDNA, one strand shown
# T8 sequence: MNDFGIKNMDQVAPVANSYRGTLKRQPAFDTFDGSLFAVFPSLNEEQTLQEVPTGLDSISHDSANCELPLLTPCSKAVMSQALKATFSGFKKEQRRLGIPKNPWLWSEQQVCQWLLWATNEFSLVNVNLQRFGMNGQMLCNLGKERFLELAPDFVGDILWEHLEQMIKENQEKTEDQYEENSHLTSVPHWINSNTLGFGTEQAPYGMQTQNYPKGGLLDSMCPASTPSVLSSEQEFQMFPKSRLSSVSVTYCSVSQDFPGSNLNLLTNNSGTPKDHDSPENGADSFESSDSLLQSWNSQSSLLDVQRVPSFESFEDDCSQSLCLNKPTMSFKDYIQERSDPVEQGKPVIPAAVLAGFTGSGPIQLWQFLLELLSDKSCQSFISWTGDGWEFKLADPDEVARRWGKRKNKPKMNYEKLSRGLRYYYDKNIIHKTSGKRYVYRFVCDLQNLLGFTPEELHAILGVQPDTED
# How it was run: as §1
# [14] = target: T9, SPDEF (Homo sapiens, UniProt O95238 1-335); settings: protein: recombinant; tags: N-terminal GST; dsDNA, one strand shown
# T9 sequence: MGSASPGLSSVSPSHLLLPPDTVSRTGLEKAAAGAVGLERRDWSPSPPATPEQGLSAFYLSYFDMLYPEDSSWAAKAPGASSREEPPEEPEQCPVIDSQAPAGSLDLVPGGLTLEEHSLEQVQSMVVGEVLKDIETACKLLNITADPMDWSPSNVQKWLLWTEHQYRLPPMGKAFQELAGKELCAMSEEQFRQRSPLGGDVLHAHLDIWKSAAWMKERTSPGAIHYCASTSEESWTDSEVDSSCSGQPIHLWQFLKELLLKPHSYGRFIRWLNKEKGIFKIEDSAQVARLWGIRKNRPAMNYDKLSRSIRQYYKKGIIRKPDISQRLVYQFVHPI
# How it was run: as §1
# [15] = target: T10, ETV7 (Homo sapiens, UniProt Q9Y603 1-341); settings: protein: recombinant; tags: N-terminal GST; dsDNA, one strand shown
# T10 sequence: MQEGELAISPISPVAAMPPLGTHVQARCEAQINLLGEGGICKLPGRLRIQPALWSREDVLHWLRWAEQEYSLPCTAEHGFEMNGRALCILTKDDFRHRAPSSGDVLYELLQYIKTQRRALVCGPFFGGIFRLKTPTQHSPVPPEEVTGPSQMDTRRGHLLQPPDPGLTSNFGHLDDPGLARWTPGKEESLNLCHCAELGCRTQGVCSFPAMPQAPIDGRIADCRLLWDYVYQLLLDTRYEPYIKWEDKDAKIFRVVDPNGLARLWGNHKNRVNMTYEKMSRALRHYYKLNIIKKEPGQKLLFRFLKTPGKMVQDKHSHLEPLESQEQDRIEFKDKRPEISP
# How it was run: as §1
# [16] = target: T11, ELF5 (Homo sapiens, UniProt Q9UKW6-2 1-255); settings: protein: recombinant; tags: N-terminal GST; dsDNA, one strand shown
# T11 sequence: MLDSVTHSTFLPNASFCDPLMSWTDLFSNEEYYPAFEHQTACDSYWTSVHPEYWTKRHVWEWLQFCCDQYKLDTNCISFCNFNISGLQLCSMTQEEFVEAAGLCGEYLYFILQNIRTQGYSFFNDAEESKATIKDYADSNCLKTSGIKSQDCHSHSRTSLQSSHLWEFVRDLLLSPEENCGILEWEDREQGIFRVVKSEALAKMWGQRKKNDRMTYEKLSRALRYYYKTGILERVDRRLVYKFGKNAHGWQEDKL
# How it was run: as §1
# [17] = target: T12, ETV3 (Homo sapiens, UniProt P41162-2 1-143); settings: protein: recombinant; tags: N-terminal GST; dsDNA, one strand shown
# T12 sequence: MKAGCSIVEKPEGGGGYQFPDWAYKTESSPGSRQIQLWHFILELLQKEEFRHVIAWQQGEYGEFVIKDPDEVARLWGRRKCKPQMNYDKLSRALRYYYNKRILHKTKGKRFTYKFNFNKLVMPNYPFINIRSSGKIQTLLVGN
# How it was run: as §1
# [18] = target: ETV6 (Homo sapiens, UniProt P41212 1-452); settings: protein: recombinant; tags: N-terminal GST; dsDNA, one strand shown
# How it was run: as §1
# ETV5, sequence (P41161 whole entry): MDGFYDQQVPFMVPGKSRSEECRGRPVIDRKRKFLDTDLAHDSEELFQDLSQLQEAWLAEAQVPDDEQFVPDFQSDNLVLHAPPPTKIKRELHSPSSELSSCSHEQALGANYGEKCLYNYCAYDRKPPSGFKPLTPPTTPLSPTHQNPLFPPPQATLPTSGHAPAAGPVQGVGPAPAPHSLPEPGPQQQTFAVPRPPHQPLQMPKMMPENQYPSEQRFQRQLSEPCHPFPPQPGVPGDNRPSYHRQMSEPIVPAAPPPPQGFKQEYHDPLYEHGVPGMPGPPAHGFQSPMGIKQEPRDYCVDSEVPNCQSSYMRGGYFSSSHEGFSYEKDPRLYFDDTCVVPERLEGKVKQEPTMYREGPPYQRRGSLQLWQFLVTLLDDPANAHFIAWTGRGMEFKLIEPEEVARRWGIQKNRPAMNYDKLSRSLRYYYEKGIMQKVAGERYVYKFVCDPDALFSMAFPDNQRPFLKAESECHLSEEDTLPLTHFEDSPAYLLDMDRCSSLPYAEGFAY
# ETV1, sequence (P50549 whole entry): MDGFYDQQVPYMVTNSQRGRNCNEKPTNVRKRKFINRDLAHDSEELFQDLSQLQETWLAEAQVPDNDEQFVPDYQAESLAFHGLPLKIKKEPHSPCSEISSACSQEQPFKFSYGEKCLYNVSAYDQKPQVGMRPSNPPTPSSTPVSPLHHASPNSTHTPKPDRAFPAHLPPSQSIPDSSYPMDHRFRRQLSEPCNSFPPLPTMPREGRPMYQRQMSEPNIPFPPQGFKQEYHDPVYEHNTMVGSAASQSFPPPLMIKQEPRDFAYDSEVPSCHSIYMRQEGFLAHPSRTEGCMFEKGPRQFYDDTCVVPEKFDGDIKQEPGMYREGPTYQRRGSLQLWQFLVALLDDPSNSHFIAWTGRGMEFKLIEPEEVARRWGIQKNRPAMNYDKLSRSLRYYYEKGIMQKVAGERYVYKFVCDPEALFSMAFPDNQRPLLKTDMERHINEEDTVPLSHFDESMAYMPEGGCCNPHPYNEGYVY
# ELF4, sequence (Q99607 whole entry): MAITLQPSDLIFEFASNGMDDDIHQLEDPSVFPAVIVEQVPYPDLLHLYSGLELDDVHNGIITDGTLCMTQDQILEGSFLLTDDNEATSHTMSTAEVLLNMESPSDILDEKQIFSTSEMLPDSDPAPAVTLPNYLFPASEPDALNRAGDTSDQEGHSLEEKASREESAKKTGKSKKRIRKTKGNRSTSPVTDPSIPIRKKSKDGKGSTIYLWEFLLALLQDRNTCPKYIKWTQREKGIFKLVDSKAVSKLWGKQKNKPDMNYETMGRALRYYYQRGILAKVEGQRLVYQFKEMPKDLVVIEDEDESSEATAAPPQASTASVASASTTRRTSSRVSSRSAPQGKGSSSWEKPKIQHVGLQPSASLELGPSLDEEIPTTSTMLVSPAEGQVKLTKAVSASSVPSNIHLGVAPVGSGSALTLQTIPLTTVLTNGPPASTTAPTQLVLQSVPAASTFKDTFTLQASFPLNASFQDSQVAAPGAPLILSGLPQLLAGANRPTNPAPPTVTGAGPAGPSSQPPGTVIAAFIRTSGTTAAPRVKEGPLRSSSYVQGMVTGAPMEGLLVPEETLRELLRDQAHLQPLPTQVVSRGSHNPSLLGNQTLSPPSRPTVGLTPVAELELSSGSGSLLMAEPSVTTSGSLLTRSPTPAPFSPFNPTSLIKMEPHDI
# HSF1, sequence (Q00613 whole entry): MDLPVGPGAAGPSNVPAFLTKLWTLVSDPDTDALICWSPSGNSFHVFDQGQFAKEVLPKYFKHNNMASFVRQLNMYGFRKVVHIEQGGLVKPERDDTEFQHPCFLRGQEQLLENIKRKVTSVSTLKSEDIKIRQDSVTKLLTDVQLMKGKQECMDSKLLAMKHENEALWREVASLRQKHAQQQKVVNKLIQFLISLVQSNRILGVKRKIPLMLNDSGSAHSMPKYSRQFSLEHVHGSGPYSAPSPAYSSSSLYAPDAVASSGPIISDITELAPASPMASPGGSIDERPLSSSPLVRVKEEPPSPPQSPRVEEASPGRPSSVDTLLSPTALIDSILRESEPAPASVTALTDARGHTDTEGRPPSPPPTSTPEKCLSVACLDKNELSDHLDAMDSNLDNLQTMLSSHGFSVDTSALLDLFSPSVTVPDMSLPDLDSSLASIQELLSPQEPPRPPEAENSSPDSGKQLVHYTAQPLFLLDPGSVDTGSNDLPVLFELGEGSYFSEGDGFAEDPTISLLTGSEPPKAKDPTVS
# CRX, sequence (O43186 whole entry): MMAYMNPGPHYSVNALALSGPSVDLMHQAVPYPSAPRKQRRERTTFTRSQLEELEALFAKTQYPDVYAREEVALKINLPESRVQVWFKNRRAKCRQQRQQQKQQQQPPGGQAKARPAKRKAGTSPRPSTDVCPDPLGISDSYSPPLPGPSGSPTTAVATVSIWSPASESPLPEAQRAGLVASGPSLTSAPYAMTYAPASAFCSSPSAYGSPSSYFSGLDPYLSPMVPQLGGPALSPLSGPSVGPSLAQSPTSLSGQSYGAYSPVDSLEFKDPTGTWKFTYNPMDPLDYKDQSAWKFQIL
# ETV6, sequence (P41212 whole entry): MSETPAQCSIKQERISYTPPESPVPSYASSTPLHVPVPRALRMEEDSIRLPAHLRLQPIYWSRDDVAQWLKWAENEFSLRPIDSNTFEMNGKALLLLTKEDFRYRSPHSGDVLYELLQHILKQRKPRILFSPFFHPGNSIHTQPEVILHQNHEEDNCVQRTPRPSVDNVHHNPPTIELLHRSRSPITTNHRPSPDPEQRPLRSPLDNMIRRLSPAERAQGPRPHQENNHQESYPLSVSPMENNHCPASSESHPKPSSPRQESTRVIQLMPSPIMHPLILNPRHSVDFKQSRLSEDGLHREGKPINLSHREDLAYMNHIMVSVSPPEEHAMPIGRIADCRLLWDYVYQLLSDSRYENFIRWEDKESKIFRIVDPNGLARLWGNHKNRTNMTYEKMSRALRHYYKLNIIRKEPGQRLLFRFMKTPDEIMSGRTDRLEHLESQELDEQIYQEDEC
sequence,measurement,setting,value
TACGTT,binding signal,[1],"1.35 fold enrichment (6-mer frequency, TF over GST control)"
same,binding signal,[2],"1.33 fold enrichment (6-mer frequency, TF over GST control)"
same,binding signal,[3],"1.24 fold enrichment (6-mer frequency, TF over GST control)"
same,binding signal,[4],"1.47 fold enrichment (6-mer frequency, TF over GST control)"
same,binding signal,[5],"1.23 fold enrichment (6-mer frequency, TF over GST control)"
same,binding signal,[6],"1.29 fold enrichment (6-mer frequency, TF over GST control)"
same,binding signal,[7],"1.27 fold enrichment (6-mer frequency, TF over GST control)"
same,binding signal,[8],"1.12 fold enrichment (6-mer frequency, TF over GST control)"
same,binding signal,[9],"1.34 fold enrichment (6-mer frequency, TF over GST control)"
same,binding signal,[10],"1.29 fold enrichment (6-mer frequency, TF over GST control)"
same,binding signal,[11],"1.3 fold enrichment (6-mer frequency, TF over GST control)"
same,binding signal,[12],"1.32 fold enrichment (6-mer frequency, TF over GST control)"
same,binding signal,[13],"1.21 fold enrichment (6-mer frequency, TF over GST control)"
same,binding signal,[14],"1.22 fold enrichment (6-mer frequency, TF over GST control)"
same,binding signal,[15],"1.34 fold enrichment (6-mer frequency, TF over GST control)"
same,binding signal,[16],"1.27 fold enrichment (6-mer frequency, TF over GST control)"
same,binding signal,[17],"1.27 fold enrichment (6-mer frequency, TF over GST control)"
same,binding signal,[18],"1.38 fold enrichment (6-mer frequency, TF over GST control)"

# From publication PMC7862700, “An all-to-all approach to the identification of sequence-specific readers for epigenetic DNA modifications on cytosine”
